# A selection: hits, their analogues and other compounds. The true share with any hit is near 9.9%.
# KB-V1 MDR tox = KB-V1 MDR subline cytotoxicity; KB-V1 MDR cells viability, CellTiter-Glo, 72 h; Potency, µM (series often up to 46.1 µM), actives largely listed as cytotoxic; actives 3.4% (n = 400,000); AID 1347076; note: potency is the fitted concentration of half-maximal effect; % is set by controls: 0 for no effect and ±100 for the full control effect; nearly all actives have a fitted effect of over 60% in size
#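 qHTS viability screen in drug-selected KB-V1 MDR cells: 72 h compound treatment at 37 degrees C, ATP luminescence end point.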
# SW480 rereplic = DNA re-replication induction in SW480 cells; SW480 DNA re-replication, Hoechst DNA content imaging, 48 h; Potency, µM (top dose mostly 46.1 µM), without a hit: at the top dose re-replication activation, usual class: activators; actives 1.8% (n = 340,000); AID 624297; note: potency is the fitted concentration of half-maximal effect; % of control where 0% means no effect; nearly all actives have a fitted effect of over 55% in size
#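 Cells (250 per well) received 23 nL compound or DMSO by pin tool and were kept 48 hr at 37 C, 5% CO2. Nuclei were then stained with Hoechst for 40 min and scanned for DNA content.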
# IL-1B inflam inh = inflammasome signaling inhibition, IL-1 beta readout | actives 4.7% (n = 360,000) | THP-1 LPS/ATP IL-1B secretion, AlphaLISA, 16 h; stronger effect = lower value | activity change, % at 57.5 µM; in the data active = activity change below about -50%; inconclusive = mostly about -30% to -49%; note: % is set by controls: 0 for no effect and ±100 for the full control effect
#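 Secreted IL-1B measured by AlphaLISA bead assay after 16 h compound exposure of THP-1 cells; compounds (final up to 57.5 uM) added 1 h before LPS (250 ng/mL) and ATP (1.25 mM) stimulation; lower signal means less secretion.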
# KB-3-1 cytotox = KB-3-1 parental cell cytotoxicity | KB-3-1 viability, CellTiter-Glo ATP luminescence, 72 h | Potency, µM (highest dose often 46.1 µM), most hits filed as cytotoxic | actives 1.4% (n = 400,000); note: potency is the fitted concentration of half-maximal effect; % is set by controls: 0 for no effect and ±100 for the full control effect; nearly all actives have a fitted effect of over 60% in size
#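 Parental KB-3-1 adenocarcinoma cells in phenol-red-free DMEM with 10% FBS were pin-treated with compounds at several concentrations, incubated 72 h at 37 °C, and viability read by CellTiter-Glo luminescence; concentration-effect curves were fitted after normalization.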
# MCF10A rereplic = inducers of DNA re-replication in MCF 10A breast cells; MCF 10A DNA re-replication, Hoechst nuclear intensity, 48 h; actives 2.9% (n = 350,000); Potency, µM (doses to about 46.1 µM), for inactives: at the top dose activity, positive = re-replication, most hits filed as activators; AID 624296; note: potency is the fitted concentration of half-maximal effect; % of control where 0% means no effect; nearly all actives have a fitted effect of over 50% in size
# * = called active by the depositor; i = inactive; ? = inconclusive; . = not tested or not shown. Unless noted, calls come from the whole dose curve; as a rule, active = well fitted curve in the direction sought with a large enough effect; inconclusive = small, poorly fitted or top-dose-only effect, or another doubt; inactive = no such curve, though single readings can be large; an effect the other way counts as inactive or inconclusive.
SMILES,KB-V1 MDR tox,SW480 rereplic,IL-1B inflam inh,KB-3-1 cytotox,MCF10A rereplic
CC(=O)c1cccc(OCc2cc(C(=O)NCc3nc(C)c(C)s3)no2)c1,i,-2%,-5,i,-1%
Cc1ccc(S(=O)(=O)CCC(=O)N(CCN2CCOCC2)c2nc3ccccc3s2)cc1,i,4%,-3,i,14%
Cc1ccc(CNC(=O)C(=O)NCC2OCCCN2S(=O)(=O)c2ccc(F)cc2)cc1 (stereo not drawn),i,14%,0,i,1%
CCCCCCCCCc1nc2sc3c(c2c(=O)n1NC(=O)c1ccc([N+](=O)[O-])cc1)CC(C)(C)OC3,?,9%,1,i,6.5µM*
CCOc1ncccc1C(=O)OCC(=O)Nc1ccc2c(c1)OCO2,?,-12%,-7,i,-3%
CCC(C)NC(=S)Nc1ccc(C(=O)OC)cc1 (stereo not drawn),?,-7%,-17,i,0%
Cc1ccn(-c2ccc(NC(=O)c3cccs3)cc2)n1,12µM*,-3%,-5,21µM*,?
O=C1N(C2CCCC2)C[C@@H]2C[C@@H](c3cccn3-c3nccs3)N3CCC[C@@]123,i,-10%,-79*,i,-2%
O=C(NNS(=O)(=O)c1ccccc1[N+](=O)[O-])c1ccccc1[N+](=O)[O-],i,0.52µM*,16,i,-14%
COc1ccccc1C(=O)Nc1ccc(Cc2ccncc2)cc1,9.2µM*,4%,2,?,-37%
COc1cc(O)c(CCC(=O)c2ccc(OC)c(OC)c2)c(OC)c1,?,-1%,-24,i,-5%
Cc1ccc(NC(=O)Cc2ccc3c(c2)OCCO3)cc1S(=O)(=O)N1CCCCC1,?,1%,-11,i,8%
COc1ccccc1NS(=O)(=O)c1cccc(NC(=O)NCCCl)c1,i,6%,0,i,1%
Cc1cc(/C=N/NC(N)=S)c(C)n1-c1ccc(Cl)c(Cl)c1,i,18µM*,108,i,26µM*
CCc1nc2ccc(C(=O)NCCCN3CCN(c4ccccc4F)CC3)cc2nc1CC,i,?,-23,i,?
Cc1nc2ccc(NS(=O)(=O)c3c(C)c(C)cc(C)c3C)cc2s1,?,?,9,?,?
COC(=O)c1sccc1-c1ccc(C(=O)Nc2ccccc2)o1,13µM*,-3%,16,?,13%
Cc1ccnc(NC(=O)c2ccccc2NC(=O)c2ccc(Cl)cc2Cl)c1,3.3µM*,4.6µM*,63,5.8µM*,6.5µM*
COCCn1c(Cc2ccccc2)nnc1SCC(=O)Nc1oc(C)c2c(C)n[nH]c(=O)c12,i,3%,8,i,2%
COc1ccc(-c2cc(C(F)(F)F)nc(NCc3ccco3)n2)cc1OC,2.3µM*,4%,39,i,13%
Cc1ccc(-c2c(C)n3c4c(=O)n(C)c(=O)n(C)c4nc3n2CCCO)cc1,6.5µM*,.,.,?,.
O=C(NC(=S)Nc1ccc(Cl)c(C(=O)O)c1)c1cccc(COc2ccccc2)c1,i,4%,20,i,18%
COCCCNC(=O)/C(C#N)=C/c1ccc(F)cc1,i,0%,-6,i,0%
Cc1ccc(CCNC(=O)C(C)n2nc(C)c3c(C)n(-c4ccccc4)nc3c2=O)cc1 (stereo not drawn),i,0%,0,i,0%
COc1ccc(-c2csc(NC(CO)c3nc4ccccc4n3Cc3ccc(C)cc3)n2)cc1 (stereo not drawn),i,?,-22,?,?
SMILES,KB-V1 MDR tox,SW480 rereplic,IL-1B inflam inh,KB-3-1 cytotox,MCF10A rereplic
CCN(CC(=O)Nc1c(Cl)cccc1Cl)C(=O)C1CCN(c2ncnc3sc(C)c(C)c23)CC1,i,-1%,-8,i,3%
O=C(NCCN1CCN(c2ccccc2)CC1)c1ccccc1F,i,2%,-10,i,15%
CCOC(=O)C1=C(C)N(Cc2ccccc2)C(=O)NC1c1ccccc1OS(=O)(=O)c1ccccc1[N+](=O)[O-] (stereo not drawn),7.3µM*,?,?,?,13%
CCOC(=O)CC1c2nc3ccccc3cc2CN1C(=O)OCC (stereo not drawn),i,.,41,i,.
Cc1ccc(Nc2nc(N)nc(CN3CCN(Cc4ccc5c(c4)OCO5)CC3)n2)cc1Cl,?,16%,?,21µM*,?
CN(C(=O)COC(=O)CNC(=O)CNC(=O)c1ccc(Cl)cc1Cl)c1ccccc1,i,-5%,-143*,i,?
C=CCn1c(SCc2ccccc2C#N)nnc1-c1cc(Br)ccc1O,3.7µM*,11%,0,?,?
COc1ccc(-c2c3c(cc(C)[n+]2[O-])oc2ccc(OC)cc23)cc1,10µM*,15%,?,?,16µM*
COc1cccc(NC(=O)c2ccc3[nH]c(C)cc(=O)c3c2)c1,?,.,.,i,.
CCN(CC)S(=O)(=O)c1ccc(C)c(NC(=O)CN2CCN(C)CC2)c1,i,-41%,4,i,13%
Cc1nn(C)cc1S(=O)(=O)N1CCCCC1C (stereo not drawn),?,-5%,3,i,-2%
COc1cc(C#Cc2ccc3cc(CCO)oc(=O)c3c2)cc(OC)c1,i,0%,-1,i,126%
O=C(/C=C/c1ccco1)Oc1cc(Br)cc(/C=N/NC(=O)c2ccccc2O)c1,?,0.73µM*,56,?,?
COc1ccc(C2/C=C\CN(C(=O)c3ccc(C)cc3)[C@H](Cc3ccccc3)C(=O)N2Cc2ccc(F)cc2)cc1 (stereo partly drawn),?,1%,27,12µM*,?
Cc1cc2ncc(-c3cccc(Cl)c3)cn2n1,i,-6%,14,i,9%
COc1cccc(CC2(CO)CCCN(Cc3ccccc3Cl)C2)c1 (stereo not drawn),?,-10%,0,i,4.6µM*
COC(=O)c1cccc(S(=O)(=O)N2CCC(C)CC2)c1,21µM*,-3%,2,i,4%
COc1cccc(C(=O)NC(C)c2cccc3ccccc23)c1OC (stereo not drawn),?,1%,-65*,i,-14%
CCOc1ncccc1C(=O)N1CCN(S(=O)(=O)c2cccs2)CC1,i,-10%,-7,i,9%
O=C(O)CCN1CC2([N+](=O)[O-])CC=C(OCCO)C([N+](=O)[O-])(C1)C2 (stereo not drawn),i,3.7µM*,11,i,0%
Cc1nn(-c2ccccc2)c2c1C(O)CC(C)(C)C2 (stereo not drawn),?,-10%,-22,i,-1%
S=C1N(c2ccccc2)C(c2ccc(Br)cc2)N2CCCN12 (stereo not drawn),i,-2%,-24,i,-1%
